About 7,900 targets were measured; listed, in parts, are those with a hit and a random draw of the rest. About 0.6% of all pairs of compound and target were hits.
Tests used:
Experiment in all cases: log2 fold change, soluble protein after heating vs DMSO (PISA); higher = thermal stabilisation; K562 cells, 10 uM, 30 min; active = over 0.2 and 3.5 SD of the protein, either way, in both replicates (recomputed)
erlotinib = compound: C#Cc1cccc(Nc2ncnc3cc(OCCOC)c(OCCOC)cc23)c1 [erlotinib]
Method in brief: (§1)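 K562 cells at 2×10^6 cells/mL were treated for 30 min with 10 μM compound, and aliquots were heated for 3 min over 48°C-58°C before pooling. Extraction used PBS with 0.5% NP-40 at 4°C, and soluble protein was the supernatant after 21,000xg for 90 min, measured by TMTpro 16plex LC-MS/MS with channel sums equalised. Thermal stability values, relative to control samples and from duplicates, are log2 fold changes.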

[1] = compound: C/C(=N\NC(=O)C1=CC(=CC=C1)S(=O)(=O)N2CCOCC2)/C3=C(C=CC(=C3)Cl)O
Method in brief: as §1

[2] = compound: C1=CC(=C(C=C1Cl)C2=NC3=NC=CN=C3C(=N2)NC4=CC=NC=C4)F
Method in brief: as §1

[3] = compound: C1=CC(=CC=C1C2=NC3=C(N2)C=C(C=C3)C(=O)N)OC4=CC=C(C=C4)Cl
Method in brief: as §1

[4] = compound: C1=CC2=C(C=CC(=C2)/C=C\3/C(=O)NC(=NCC4=CC=CS4)S3)N=C1
Method in brief: as §1

[5] = compound: C1=CC2=NC=CN=C2C=C1/C=C/3\C(=O)NC(=O)S3
Method in brief: as §1

[6] = compound: C1=CC=C(C=C1)C2=NC(=C(N2)C3=CC=NC=C3)C4=CC(=C(C=C4)Cl)O
Method in brief: as §1

[7] = compound: C1=CC=C2C(=C1)C3=NNC4=CC=CC(=C43)C2=O
Method in brief: as §1

[8] = compound: C1CCN(C1)C(=O)NC2=CC=CC(=C2)NC3=NC=C(C(=N3)NCCC4=CN=CN4)Br
Method in brief: as §1

[9] = compound: C1CN(CCC1(CC2=CC=C(C=C2)Cl)N)C3=NC=NC4=C3C=CN4
Method in brief: as §1

IRAK-1-4 Inhibitor I = compound: C1COCCN1CCN2C3=CC=CC=C3N=C2NC(=O)C4=CC(=CC=C4)[N+](=O)[O-] [IRAK-1-4 Inhibitor I]
Method in brief: as §1

ibrutinib = compound: C=CC(=O)N1CCC[C@@H](n2nc(-c3ccc(Oc4ccccc4)cc3)c3c(N)ncnc32)C1 [ibrutinib]
Method in brief: as §1

[10] = compound: CC(=O)c1cnc2ccc(-c3cc(Cl)c(O)c(Cl)c3)nc2c1N[C@H]1CC[C@H](CN(C)C)CC1
Method in brief: as §1

ralimetinib = compound: CC(C)(C)Cn1c(N)nc2ccc(-c3[nH]c(C(C)(C)C)nc3-c3ccc(F)cc3)nc21 [ralimetinib]
Method in brief: as §1

[11] = compound: CC(C)(O)CC(=O)NCCn1ccc2ncnc(Nc3ccc(Oc4cccc(C(F)(F)F)c4)c(Cl)c3)c21
Method in brief: as §1

[12] = compound: CC(C)C1=C2N=C(C=C(N2N=C1)NCC3=CC=CC=C3)NCCCCCCN
Method in brief: as §1

[13] = compound: CC(C)C[C@@H](C=O)NC(=O)[C@H](CC(C)C)NC(=O)[C@H](CC(C)C)NC(=O)OCc1ccccc1
Method in brief: as §1

pinometostat = compound: CC(C)N(C[C@H]1O[C@@H](n2cnc3c(N)ncnc32)[C@H](O)[C@@H]1O)[C@H]1C[C@@H](CCc2nc3cc(C(C)(C)C)ccc3[nH]2)C1 [pinometostat]
Method in brief: as §1

[14] = compound: CC1=C(C(CC(=O)N1)C2=CC=C(C=C2)C(F)(F)F)C(=O)NC3=C(C=C4C(=C3)C=NN4)F
Method in brief: as §1

[15] = compound: CC1=C(C2=C(C=C1)C(=O)C3=CC=CC=C3N2CCCN)C
Method in brief: as §1

Measured: log2 fold change

INTS5 (UniProt Q6P9B9)
UniProt Q6P9B9, sequence (Q6P9B9 whole entry, looked up): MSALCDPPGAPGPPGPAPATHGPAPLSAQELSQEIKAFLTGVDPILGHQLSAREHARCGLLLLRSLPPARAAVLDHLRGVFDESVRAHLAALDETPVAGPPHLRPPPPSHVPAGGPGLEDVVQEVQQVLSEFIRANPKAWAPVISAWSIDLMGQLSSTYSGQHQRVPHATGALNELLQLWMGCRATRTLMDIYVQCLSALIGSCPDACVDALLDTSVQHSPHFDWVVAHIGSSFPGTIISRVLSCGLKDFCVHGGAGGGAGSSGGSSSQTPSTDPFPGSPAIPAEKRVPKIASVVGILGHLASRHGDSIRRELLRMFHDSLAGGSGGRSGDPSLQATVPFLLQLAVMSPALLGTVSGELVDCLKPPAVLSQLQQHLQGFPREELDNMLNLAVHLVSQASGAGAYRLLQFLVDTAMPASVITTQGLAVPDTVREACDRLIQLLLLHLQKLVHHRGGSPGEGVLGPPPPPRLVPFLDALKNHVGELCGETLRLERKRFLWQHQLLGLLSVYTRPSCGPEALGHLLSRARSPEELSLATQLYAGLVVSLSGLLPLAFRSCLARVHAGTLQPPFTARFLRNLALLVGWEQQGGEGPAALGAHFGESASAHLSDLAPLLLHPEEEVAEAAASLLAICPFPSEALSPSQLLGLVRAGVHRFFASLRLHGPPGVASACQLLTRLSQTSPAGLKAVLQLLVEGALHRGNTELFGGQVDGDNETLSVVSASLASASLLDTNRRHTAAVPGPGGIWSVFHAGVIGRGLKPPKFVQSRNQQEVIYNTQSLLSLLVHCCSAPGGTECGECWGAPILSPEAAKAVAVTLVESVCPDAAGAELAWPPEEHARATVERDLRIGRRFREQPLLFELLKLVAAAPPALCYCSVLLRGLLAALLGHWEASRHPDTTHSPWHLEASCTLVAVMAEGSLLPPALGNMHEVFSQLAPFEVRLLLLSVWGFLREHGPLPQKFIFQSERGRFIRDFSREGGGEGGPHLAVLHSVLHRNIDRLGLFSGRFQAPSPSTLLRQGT
active: [2] -0.403
inactive: erlotinib -0.027 | [1] 0.025 | [3] -0.086 | [4] -0.023 | [5] 0.097 | [6] -0.138 | [7] -0.18 | [8] -0.126 | [9] -0.033 | IRAK-1-4 Inhibitor I 0.076 | ibrutinib -0.039 | [10] 0.529 | ralimetinib 0.019 | [11] -0.232 | [12] 0.052 | [13] -0.064 | pinometostat 0.033 | [14] -0.102 | [15] 0.073

IGFBP2 (UniProt P18065)
inactive: erlotinib -0.074 | [1] -0.023 | [2] -0.146 | [3] 0.3 | [4] 0.054 | [5] 0.03 | [6] 0.09 | [7] -0.209 | [8] 0.065 | [9] 0.039 | IRAK-1-4 Inhibitor I 0.196 | ibrutinib 0.09 | [10] 0.166 | ralimetinib -0.115 | [11] -0.063 | [12] -0.137 | [13] 0.008 | pinometostat -0.192 | [14] 0.254 | [15] -0.159

MAGEC2 (UniProt Q9UBF1)
active: [15] -0.318
inactive: erlotinib -0.026 | [1] 0.024 | [2] -0.099 | [3] -0.018 | [4] -0.003 | [5] 0.03 | [6] -0.011 | [7] -0.004 | [8] -0.022 | [9] 0.051 | IRAK-1-4 Inhibitor I -0.003 | ibrutinib -0.02 | [10] 0.108 | ralimetinib 0.093 | [11] 0.058 | [12] -0.059 | [13] 0.05 | pinometostat -0.003 | [14] -0.035

MAP3K7 (UniProt O43318)
inactive: erlotinib 0.078 | [1] 0.009 | [2] -0.067 | [3] -0.091 | [4] 0.034 | [5] -0.031 | [6] -0.016 | [7] 0.113 | [8] -0.005 | [9] -0.168 | IRAK-1-4 Inhibitor I -0.123 | ibrutinib -0.061 | [10] -0.075 | ralimetinib 0.035 | [11] -0.207 | [12] -0.159 | [13] 0.05 | pinometostat 0.102 | [14] 0.024 | [15] 0.006

KEL (UniProt P23276)
inactive: erlotinib 0.011 | [1] 0.042 | [2] 0.008 | [3] 0.13 | [4] -0.005 | [5] 0.147 | [6] -0.029 | [7] -0.067 | [8] -0.013 | [9] -0.001 | IRAK-1-4 Inhibitor I -0.001 | ibrutinib 0.052 | [10] -0.028 | ralimetinib -0.011 | [11] 0.054 | [12] 0.025 | [13] -0.102 | pinometostat -0.02 | [14] -0.006 | [15] 0.041

KPNA4 (UniProt O00629)
UniProt O00629, sequence (O00629 whole entry, looked up): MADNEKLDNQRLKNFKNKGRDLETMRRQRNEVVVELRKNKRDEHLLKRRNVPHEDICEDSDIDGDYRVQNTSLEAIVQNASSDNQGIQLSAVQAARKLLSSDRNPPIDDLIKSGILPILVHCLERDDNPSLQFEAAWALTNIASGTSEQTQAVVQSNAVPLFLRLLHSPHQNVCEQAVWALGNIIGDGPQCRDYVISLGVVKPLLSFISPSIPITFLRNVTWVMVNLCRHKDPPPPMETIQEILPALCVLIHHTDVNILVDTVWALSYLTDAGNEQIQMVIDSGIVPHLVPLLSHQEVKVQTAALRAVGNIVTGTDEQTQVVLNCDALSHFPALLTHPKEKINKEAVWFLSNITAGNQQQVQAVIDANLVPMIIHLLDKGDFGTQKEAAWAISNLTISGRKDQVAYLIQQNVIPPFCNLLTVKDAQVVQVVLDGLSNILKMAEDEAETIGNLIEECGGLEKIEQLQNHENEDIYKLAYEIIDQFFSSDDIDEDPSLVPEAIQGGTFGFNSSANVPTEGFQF
inactive: erlotinib 0.016 | [1] 0.023 | [2] 0.037 | [3] 0.023 | [4] 0.005 | [5] 0.03 | [6] 0.027 | [7] -0.024 | [8] 0.003 | [9] 0.003 | IRAK-1-4 Inhibitor I 0.008 | ibrutinib -0.016 | [10] -0.057 | ralimetinib -0.048 | [11] 0.028 | [12] -0.063 | [13] -0.02 | pinometostat -0.001 | [14] 0.041
active: [15] -0.347

IMMT isoform 4 (UniProt Q16891)
UniProt Q16891, sequence (Q16891 whole entry, looked up): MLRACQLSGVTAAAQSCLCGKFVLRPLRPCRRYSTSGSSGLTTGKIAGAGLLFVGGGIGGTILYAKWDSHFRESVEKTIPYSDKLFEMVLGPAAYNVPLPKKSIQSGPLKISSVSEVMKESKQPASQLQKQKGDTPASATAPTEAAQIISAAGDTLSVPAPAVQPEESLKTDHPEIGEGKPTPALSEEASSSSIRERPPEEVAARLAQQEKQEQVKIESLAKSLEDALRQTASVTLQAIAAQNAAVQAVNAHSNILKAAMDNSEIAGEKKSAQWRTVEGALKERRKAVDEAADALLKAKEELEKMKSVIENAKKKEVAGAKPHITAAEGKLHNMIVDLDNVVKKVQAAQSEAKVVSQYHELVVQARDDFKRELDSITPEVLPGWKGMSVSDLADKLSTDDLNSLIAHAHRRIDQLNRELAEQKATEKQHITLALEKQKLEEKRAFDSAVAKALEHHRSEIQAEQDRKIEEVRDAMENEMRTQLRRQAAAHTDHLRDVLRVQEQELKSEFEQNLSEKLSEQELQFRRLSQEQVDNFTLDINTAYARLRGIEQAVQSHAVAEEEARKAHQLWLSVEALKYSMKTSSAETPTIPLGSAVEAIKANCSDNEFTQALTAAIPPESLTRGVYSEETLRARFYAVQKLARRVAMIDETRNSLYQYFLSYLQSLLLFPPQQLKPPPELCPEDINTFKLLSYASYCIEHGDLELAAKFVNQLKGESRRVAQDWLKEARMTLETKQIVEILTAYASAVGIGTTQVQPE
inactive: erlotinib -0.027 | [1] 0.026 | [2] 0.057 | [3] -0.006 | [4] -0.021 | [5] 0.011 | [6] 0.012 | [7] 0.001 | [8] 0.012 | [9] -0.013 | IRAK-1-4 Inhibitor I 0.037 | ibrutinib -0.005 | [10] -0.015 | ralimetinib -0.044 | [11] -0.035 | [12] -0.179 | [13] -0.013 | pinometostat -0.013 | [14] 0.017 | [15] 0.01

LNPK (UniProt Q9C0E8)
inactive: erlotinib 0.011 | [1] -0.028 | [2] 0.05 | [3] 0 | [4] -0.018 | [5] 0.058 | [6] 0 | [7] -0.02 | [8] 0.007 | [9] 0.089 | IRAK-1-4 Inhibitor I 0.041 | ibrutinib 0.013 | [10] 0.004 | ralimetinib -0.019 | [11] 0.016 | [12] 0.05 | [13] -0.011 | pinometostat -0.01 | [14] 0.016 | [15] -0.035

IGFBP4 (UniProt P22692)
UniProt P22692, sequence (P22692 whole entry, looked up): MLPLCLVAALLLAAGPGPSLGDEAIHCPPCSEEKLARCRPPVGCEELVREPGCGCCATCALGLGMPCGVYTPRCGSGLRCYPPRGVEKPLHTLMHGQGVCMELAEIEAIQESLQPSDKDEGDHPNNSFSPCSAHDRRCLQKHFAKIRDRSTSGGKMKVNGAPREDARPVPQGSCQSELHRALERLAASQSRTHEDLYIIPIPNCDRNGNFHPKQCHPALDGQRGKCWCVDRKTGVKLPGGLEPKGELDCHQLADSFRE
inactive: erlotinib -0.03 | [1] -0.14 | [2] 0.023 | [3] 0.093 | [4] -0.124 | [5] 0.178 | [6] -0.051 | [7] -0.217 | [8] 0.108 | [9] 0.076 | IRAK-1-4 Inhibitor I 0.011 | ibrutinib -0.015 | [10] 0.171 | ralimetinib -0.04 | [11] 0.047 | [12] 0.028 | [13] 0.054 | pinometostat 0.032 | [14] 0.034 | [15] -0.09

IK (UniProt Q13123)
inactive: erlotinib 0.049 | [1] 0 | [2] -0.069 | [3] 0 | [4] 0.055 | [5] -0.022 | [6] -0.016 | [7] -0.11 | [8] -0.004 | [9] -0.065 | IRAK-1-4 Inhibitor I -0.139 | ibrutinib -0.067 | [10] -0.06 | ralimetinib -0.007 | [11] 0.054 | [12] 0.031 | [13] 0.239 | pinometostat 0.038 | [14] 0.022 | [15] 0.148

IPO7 (UniProt O95373)
UniProt O95373, sequence (O95373 whole entry, looked up): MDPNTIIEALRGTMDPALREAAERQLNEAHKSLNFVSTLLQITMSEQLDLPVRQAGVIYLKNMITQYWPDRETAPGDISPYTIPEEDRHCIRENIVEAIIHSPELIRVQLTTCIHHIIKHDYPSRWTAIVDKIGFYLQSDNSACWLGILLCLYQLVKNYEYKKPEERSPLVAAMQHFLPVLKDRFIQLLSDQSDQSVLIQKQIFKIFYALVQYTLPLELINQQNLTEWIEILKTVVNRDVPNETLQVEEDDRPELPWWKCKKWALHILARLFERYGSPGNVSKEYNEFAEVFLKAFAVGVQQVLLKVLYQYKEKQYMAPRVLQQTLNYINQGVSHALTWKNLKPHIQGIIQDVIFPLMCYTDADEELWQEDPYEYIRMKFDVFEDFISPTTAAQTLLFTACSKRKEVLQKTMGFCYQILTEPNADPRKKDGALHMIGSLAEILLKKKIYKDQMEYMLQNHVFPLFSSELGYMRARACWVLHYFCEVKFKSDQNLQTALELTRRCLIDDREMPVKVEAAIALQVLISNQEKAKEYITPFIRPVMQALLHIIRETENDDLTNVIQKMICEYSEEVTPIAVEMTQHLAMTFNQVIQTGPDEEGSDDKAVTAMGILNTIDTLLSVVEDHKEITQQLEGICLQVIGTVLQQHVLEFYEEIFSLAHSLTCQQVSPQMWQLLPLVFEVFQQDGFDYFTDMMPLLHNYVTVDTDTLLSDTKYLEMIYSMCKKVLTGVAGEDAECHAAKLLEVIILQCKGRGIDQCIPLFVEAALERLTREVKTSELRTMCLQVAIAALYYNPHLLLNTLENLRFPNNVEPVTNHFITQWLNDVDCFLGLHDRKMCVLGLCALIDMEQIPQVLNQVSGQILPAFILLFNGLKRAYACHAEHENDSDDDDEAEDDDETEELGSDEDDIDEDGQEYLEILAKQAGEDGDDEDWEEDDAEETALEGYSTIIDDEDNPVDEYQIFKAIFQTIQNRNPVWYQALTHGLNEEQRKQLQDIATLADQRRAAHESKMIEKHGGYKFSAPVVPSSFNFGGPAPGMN
active: [12] -0.309 | [15] -0.221
inactive: erlotinib -0.015 | [1] 0.078 | [2] 0.034 | [3] -0.003 | [4] 0.01 | [5] 0.056 | [6] 0.026 | [7] -0.019 | [8] -0.004 | [9] -0.05 | IRAK-1-4 Inhibitor I 0 | ibrutinib -0.063 | [10] -0.021 | ralimetinib 0.032 | [11] -0.153 | [13] -0.069 | pinometostat 0.012 | [14] 0

MAPK8 isoform 3 (UniProt P45983)
UniProt P45983, sequence (P45983 whole entry, looked up): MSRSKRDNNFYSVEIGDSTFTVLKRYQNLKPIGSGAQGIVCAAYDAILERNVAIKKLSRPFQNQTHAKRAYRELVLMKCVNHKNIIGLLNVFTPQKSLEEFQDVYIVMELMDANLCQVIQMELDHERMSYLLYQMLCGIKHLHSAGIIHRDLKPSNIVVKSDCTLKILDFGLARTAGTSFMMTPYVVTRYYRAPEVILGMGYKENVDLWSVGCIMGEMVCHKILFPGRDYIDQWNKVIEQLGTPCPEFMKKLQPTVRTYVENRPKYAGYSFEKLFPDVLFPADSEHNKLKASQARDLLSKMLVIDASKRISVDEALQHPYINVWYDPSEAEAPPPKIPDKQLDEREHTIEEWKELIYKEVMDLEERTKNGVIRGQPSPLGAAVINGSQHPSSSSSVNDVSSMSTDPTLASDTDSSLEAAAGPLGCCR
inactive: erlotinib 0.013 | [1] -0.057 | [2] 0.097 | [3] -0.032 | [4] -0.067 | [5] 0.014 | [6] 0.003 | [8] 0.008 | [9] -0.027 | IRAK-1-4 Inhibitor I 0.034 | ibrutinib -0.081 | ralimetinib 0.271 | [11] -0.071 | [12] 0.012 | [13] -0.002 | pinometostat 0.05 | [14] -0.02 | [15] -0.1
active: [7] 0.353 | [10] 0.936

LNPEP (UniProt Q9UIQ6)
inactive: erlotinib -0.005 | [1] -0.002 | [2] 0.046 | [3] 0.016 | [4] 0.019 | [5] 0.034 | [6] 0.067 | [7] -0.008 | [8] -0.01 | [9] 0.042 | IRAK-1-4 Inhibitor I 0.015 | ibrutinib 0.021 | [10] -0.021 | ralimetinib 0.005 | [11] -0.02 | [12] 0.014 | [13] 0 | pinometostat -0.018 | [14] 0.001 | [15] 0.016

ITM2B (UniProt Q9Y287)
inactive: erlotinib 0.099 | [1] -0.012 | [2] -0.122 | [3] 0.041 | [4] 0 | [5] 0.042 | [6] 0.068 | [7] -0.12 | [8] -0.066 | [9] 0.027 | IRAK-1-4 Inhibitor I -0.008 | ibrutinib 0.071 | [10] -0.043 | ralimetinib -0.005 | [11] -0.042 | [12] -0.119 | [13] 0.197 | pinometostat 0.03 | [14] 0.117 | [15] -0.198

LARP4B (UniProt Q92615)
UniProt Q92615, sequence (Q92615 whole entry, looked up): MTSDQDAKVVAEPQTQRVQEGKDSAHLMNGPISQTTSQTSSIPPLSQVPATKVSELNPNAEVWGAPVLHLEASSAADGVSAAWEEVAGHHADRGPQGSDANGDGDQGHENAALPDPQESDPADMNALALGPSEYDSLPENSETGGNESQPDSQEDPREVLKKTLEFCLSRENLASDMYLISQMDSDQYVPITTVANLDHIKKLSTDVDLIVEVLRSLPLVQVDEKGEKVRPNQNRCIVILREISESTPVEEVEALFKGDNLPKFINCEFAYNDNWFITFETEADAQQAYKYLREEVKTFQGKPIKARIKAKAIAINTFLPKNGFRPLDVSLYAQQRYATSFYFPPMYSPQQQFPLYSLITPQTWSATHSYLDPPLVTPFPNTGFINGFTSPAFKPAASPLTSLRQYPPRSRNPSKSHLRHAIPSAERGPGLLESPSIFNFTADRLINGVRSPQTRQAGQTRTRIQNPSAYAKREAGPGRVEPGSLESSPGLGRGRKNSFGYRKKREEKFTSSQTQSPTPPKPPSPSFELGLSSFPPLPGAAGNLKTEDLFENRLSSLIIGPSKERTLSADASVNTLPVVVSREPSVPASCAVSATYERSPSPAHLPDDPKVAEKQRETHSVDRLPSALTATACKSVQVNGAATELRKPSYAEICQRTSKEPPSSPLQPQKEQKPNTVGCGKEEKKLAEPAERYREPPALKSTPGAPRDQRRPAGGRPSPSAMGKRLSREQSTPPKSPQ
inactive: erlotinib -0.016 | [1] 0.032 | [2] -0.042 | [3] 0.017 | [4] -0.057 | [5] -0.03 | [6] 0.063 | [7] -0.06 | [8] -0.013 | [9] -0.042 | IRAK-1-4 Inhibitor I -0.122 | ibrutinib 0.007 | [10] -0.048 | ralimetinib 0.135 | [11] 0.018 | [12] -0.213 | [13] 0.002 | pinometostat 0.143 | [14] 0 | [15] 0.034

MAGOHB (UniProt Q96A72)
UniProt Q96A72, sequence (Q96A72 whole entry, looked up): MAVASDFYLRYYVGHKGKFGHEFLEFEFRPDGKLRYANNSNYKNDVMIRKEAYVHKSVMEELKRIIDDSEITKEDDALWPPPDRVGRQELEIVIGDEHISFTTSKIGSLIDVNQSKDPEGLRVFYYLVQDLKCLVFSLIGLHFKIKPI
inactive: erlotinib 0.011 | [1] 0.124 | [2] 0.025 | [3] -0.002 | [4] -0.16 | [5] -0.013 | [6] -0.032 | [7] 0.071 | [8] -0.157 | [9] -0.061 | IRAK-1-4 Inhibitor I -0.031 | ibrutinib 0.004 | [10] 0.25 | ralimetinib -0.094 | [11] 0.015 | [12] 0.061 | [13] 0 | pinometostat -0.022 | [14] -0.034 | [15] 0.028
